# Screening results from PubChem.
# Only some compounds are listed: those with a hit (about 27% of all), similar ones and a draw of the others.
# CYP2C19 activ: human CYP2C19 activators, primary screen, biochemical, luminescence. Cytochrome P450 2C19 (Homo sapiens), P33261. recombinant CYP2C19, luciferin-H EGE luminescence; stronger effect = higher value; 0 = fully inhibited enzyme, 1 = untreated enzyme. activation factor at 5 µM. 96,000 tested, under 10 active;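 active = activation factor of at least 2 at 5 µM in the primary screen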;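 note: 0 = wells with 2.5 mM tranylcypromine and 1 = vehicle-only wells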
# Target sequence (P33261 whole entry, looked up): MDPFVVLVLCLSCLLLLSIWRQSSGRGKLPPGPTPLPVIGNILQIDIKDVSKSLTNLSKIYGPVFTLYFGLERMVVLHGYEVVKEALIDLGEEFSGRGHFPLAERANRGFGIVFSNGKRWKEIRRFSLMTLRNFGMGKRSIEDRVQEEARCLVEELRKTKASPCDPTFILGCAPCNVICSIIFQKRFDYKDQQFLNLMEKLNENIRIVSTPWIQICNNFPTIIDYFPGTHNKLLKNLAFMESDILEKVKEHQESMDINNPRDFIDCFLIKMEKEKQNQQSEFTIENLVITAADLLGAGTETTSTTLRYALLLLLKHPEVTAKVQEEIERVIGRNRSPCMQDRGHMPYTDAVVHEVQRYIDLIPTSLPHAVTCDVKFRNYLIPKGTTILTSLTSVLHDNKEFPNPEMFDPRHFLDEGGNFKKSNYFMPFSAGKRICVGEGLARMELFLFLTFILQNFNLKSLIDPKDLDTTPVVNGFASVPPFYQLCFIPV
# CYP2C9 act: human CYP2C9 activators, primary screen, biochemical, luminescence. Cytochrome P450 2C9 (Homo sapiens), P11712. recombinant CYP2C9, luciferin-H conversion; stronger effect = higher value; factor 1 = untreated enzyme, 0 = blocked. activation factor at 5 µM. 96,000 tested, 1.4% active;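 active = activation factor of 2 or more for CYP2C9 at a 5 µM dose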;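 note: 0 = sulfaphenazole-blocked wells and 1 = vehicle-only wells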
# CYP2C19 inhib: blockers of cytochrome P450 2C19 activity – biochemical, luminescence, ADME assay, primary screen; CYP2C19 Supersomes, luciferin-H EGE luminescence, 30 min; 96,000 tested, 21% active; P33261; inhibition, % at 5 µM;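 active = CYP2C19 inhibition above a set limit at 5 µM in the primary screen, cut at about 50% in these data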;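 note: plate controls were negative control wells for no effect and 2.5 mM tranylcypromine positive control for full effect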
# Cav3 T inh: Cav3.2 calcium influx blockers – cell-based, Fluo-4 calcium fluorescence, FDSS, MLSMR library, primary screen; Voltage-dependent T-type calcium channel subunit alpha-1H (Homo sapiens), O95180; Cav3.2-expressing cells; stronger effect = lower value; B-score at 10 µM; 100,000 tested, 4% active; AID 449739, 2010;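 active = single-dose well whose peak fluorescence ratio is a statistical outlier from its plate by either plate-standardised score or position-corrected B-score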
# CYP2C9 inh: blockers of cytochrome P450 2C9 activity – biochemical, luminescence, ADME assay, primary screen. P11712. CYP2C9 Supersomes, luciferin-H conversion. inhibition, % at 5 µM. 96,000 tested, 20% active;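 active = blocking of liver enzyme CYP2C9 beyond about 50% at 5 µM, limit read from the data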
# * hit, by the source's call; nt = no result shown.
SMILES,CYP2C19 activ,CYP2C9 act,CYP2C19 inhib,Cav3 T inh,CYP2C9 inh
CCOc1c(OC)ccc2c3c(c(=O)oc12)CCCC3,0.2,2.6*,76*,1,-163
Cc1ccc(Nc2nc(C(=O)NCc3ccco3)cs2)cc1,0.1,0.1,86*,-1.5,91*
COc1nc(N)c(S(=O)(=O)c2ccccc2)cc1C#N,0.6,2.4*,39,0.64,-143
O=C(NC1CC1)C1=C[C@@H](c2c[nH]c3ccccc23)C[C@@H](OCCCCO)O1,nt,nt,nt,0.35,nt
Cn1cc(SCC(=O)Nc2ccc3c(c2)OCCO3)c2ccccc21,0.4,0.6,63*,-0.85,43
O=C(COC(=O)c1cccs1)NC1CCCCC1,0.1,0.8,92*,0.28,18
COC(=O)C1N[C@@H]([C@@H](NC(=O)COc2ccccc2)C(=O)NC2CC2)SC1(C)C (stereo partly specified),nt,nt,nt,1,nt
Cn1c(=O)[nH]c(=O)c2[nH]c(CN3CCN(C(=O)c4ccco4)CC3)nc21,1.1,1,-7,0.4,5
C=CCNC(=O)COC(=O)c1cc(S(=O)(=O)N2CCOCC2)ccc1N1CCCCC1,1,1,-3,1.6,4
CC(C)NC(=O)c1onc(CSc2ccc(Cl)cc2)c1C(=O)O,0.8,0.3,19,-0.21,70*
Clc1ccc(COc2ccccn2)cc1Cl,0.3,1,71*,0.15,2
Cc1ccc(S(=O)(=O)N2CCN(S(C)(=O)=O)CC2)cc1,nt,nt,nt,0.21,nt
O=C(CSc1ccc2ccccc2c1)Nc1ccncc1,0,0,97*,nt,95*
Nc1nnc(SCC(=O)N2CCN(c3ccccc3)CC2)s1,1,0.9,2,0.8,14
O=C(NCCC1=CCCCC1)NC1CCCCC1,nt,nt,nt,-1.5,nt
COc1ccc(C2C3=C(CC(C)(C)CC3=O)Oc3ncn(CCCn4ccnc4)c(=N)c32)cc1 (stereo unspecified),0.6,0.2,44,0.54,78*
O=C(COC(=O)c1ccc(NS(=O)(=O)c2ccc3c(c2)OCCO3)cc1)NCC1CCCO1 (stereo unspecified),0.6,0.2,37,-0.0035,83*
COc1ccc(CNC(=O)c2ccc(N3CCC4(CC3)CC(c3ccc(Cl)cc3)=NO4)c(N)c2)cc1,nt,nt,nt,-1.6,nt
CCOc1ccc(NS(=O)(=O)c2ccc(OC)c(C)c2)cc1,0.1,0.1,93*,-1.9,92*
CC1=C(C(=O)Nc2ccccc2)C(c2ccccc2)N2C(=O)CSC2=N1 (stereo unspecified),1,0.9,3,-11*,8
CCOC(=O)c1[nH]cnc1C(=O)Nc1ccncc1,0.7,0.5,33,0.19,54*
COc1ccccc1N1CCN(C(=O)CSc2nnc(NC(=O)C3CC3)s2)CC1,0.7,0.2,33,1.4,82*
COc1ccc(/C=C/C(=O)c2ccccc2O)cc1CN1CCOCC1,0.4,0.6,58*,0.7,44
CC(=O)Nc1ccc(S(=O)(=O)N(C)c2ccccc2)cc1,0.7,0.8,31,0.0011,16
Cc1ccc(S(=O)(=O)NC(=O)NCc2ccc3c(c2)OCO3)cc1,1.2,1,-17,-1.4,-2
SMILES,CYP2C19 activ,CYP2C9 act,CYP2C19 inhib,Cav3 T inh,CYP2C9 inh
Brc1ccc(Cn2c(-c3cncs3)nc3ccccc32)cc1,nt,nt,nt,-1,nt
CC(=O)NC(CCS(C)(=O)=O)C(=O)Nc1cccc(C(C)=O)c1 (stereo unspecified),1,1,-3,0.66,-4
Cc1cccc(-n2ccnc2SCC(=O)Nc2nccs2)c1C,0.5,0.5,53*,-0.18,47
Nc1c(C(=O)Nc2ccccc2F)sc2nc(Cc3ccccc3)cc(C(F)(F)F)c12,1.1,0.9,-11,-3.4*,7
C=CCn1c(NC(=O)CC)c(C(=O)OCC)sc1=S,0.5,0.7,52*,nt,32
O=C(c1ccccc1)c1cccc(NC(=O)c2ccc(Br)o2)c1,0.4,0.1,64*,-3.7*,95*
Cc1cccn2cc(CCNS(=O)(=O)c3ccc4c(c3)OCCO4)nc12,0.6,1.3,42,0.074,-27
Cc1cc(C)nc(NS(=O)(=O)c2ccc(NC(=O)c3ccc(S(=O)(=O)N4CCOCC4)cc3)cc2)n1,1.1,1,-7,0.89,-4
O=C1C(Cl)=C(N2CCOCC2)C(=O)N1c1cccc(Cl)c1,0.1,0.6,85*,0.53,44
N#CC(C#N)=c1ccc2c(c1)NC1(CCCCC1)N=2,0.7,0.4,30,0.86,56*
O=C(NC(NNc1ccc([N+](=O)[O-])cc1)(C(F)(F)F)C(F)(F)F)c1ccccc1Cl,0.6,0.5,45,-8.5*,53*
COC(=O)C1=C(C)Nc2nnnn2C1c1cc(OC)ccc1OC (stereo unspecified),0.7,0.4,30,1.8,61*
COCCCNC(=O)c1c(-c2ccccc2)noc1C,0.9,1,7,-0.14,1
COc1ccccc1N1CCN(C(=O)c2ccc(S(=O)(=O)N3CCCCCC3)cc2)CC1,0.5,0.3,52*,-0.0089,71*
CCCOC(=S)NC(=O)c1sc2ccccc2c1Cl,0.9,0.3,10,-0.017,68*
c1ccc(-c2nnc(SCc3cn4ccsc4n3)o2)cc1,0.3,1,69*,0.81,-3
O=C(c1sc2ccccc2c1Cl)N(Cc1ccccc1)C1CCS(=O)(=O)C1 (stereo unspecified),0.5,0.3,52*,-2.4,68*
COC(=O)c1ccccc1S(=O)(=O)C(C)(C)C,nt,nt,nt,0.28,nt
CS(=O)(=O)N(CC(=O)NC1CC1)c1cccc(F)c1,0.1,1,88*,nt,-5
COc1ccc(CNS(=O)(=O)c2cc(OCC(N)=O)c(C)cc2Cl)cc1,0.9,0.9,8,-0.043,11
CCOc1ccc(NC(=O)NCCCN2CCCC2)cc1,1,1,-2,-0.034,-1
CC(=O)N1CCc2cc(S(=O)(=O)NCCC(=O)NCCc3ccccc3)ccc21,0.7,0.6,34,0.54,45
COc1ccc2c(c1)c(=O)c(Br)c(C)n2Cc1ccccc1,0.8,1,19,-0.1,-5
COc1cc(O)oc1C=Nc1ccc(C(F)(F)F)cc1,0.6,0.8,42,-1.2,22
CCOc1cc(NC(=S)Nc2ccccc2OC)c(OCC)cc1NC(=O)c1ccccc1C,0.8,0.6,21,-3.5,44
O=C(Nc1cccc(Cl)c1)N1CCN(c2ncccn2)CC1,0.1,0.4,89*,-2.8,56*
Fc1ccc(Nc2ncnc3sc4c(c23)CCC4)cc1,0.1,0.4,88*,-1.1,61*
